This is a sample that favours compounds with a hit; in the whole collection about 7% have one here.
ATXN viability – Viability Counterscreen for Primary qHTS for Inhibitors of ATXN expression | Potency, µM (titrated, usually from 56.7 µM), most hits filed as cytotoxic | S2 cells (HEK-293 line with an ATXN2-luciferase reporter) viability, CellTiter-Fluor protease fluorescence, 24 h | 400,000 compounds, 0.49% hits; note: nearly all actives have a fitted effect of over 40% in size
DRD3 antagonist – qHTS of D3 Dopamine Receptor Antagonist: qHTS | 360,000 compounds, 2.5% hits | max response, negative = inhibition, % | D3R cells, DiscoveRx beta-arrestin luminescence, antagonist mode; stronger effect = lower value | D(3) dopamine receptor (Homo sapiens), P35462; in the data active = max response below about -50%; inconclusive = no clear call, values can overlap the other calls
Target sequence (P35462 whole entry, looked up): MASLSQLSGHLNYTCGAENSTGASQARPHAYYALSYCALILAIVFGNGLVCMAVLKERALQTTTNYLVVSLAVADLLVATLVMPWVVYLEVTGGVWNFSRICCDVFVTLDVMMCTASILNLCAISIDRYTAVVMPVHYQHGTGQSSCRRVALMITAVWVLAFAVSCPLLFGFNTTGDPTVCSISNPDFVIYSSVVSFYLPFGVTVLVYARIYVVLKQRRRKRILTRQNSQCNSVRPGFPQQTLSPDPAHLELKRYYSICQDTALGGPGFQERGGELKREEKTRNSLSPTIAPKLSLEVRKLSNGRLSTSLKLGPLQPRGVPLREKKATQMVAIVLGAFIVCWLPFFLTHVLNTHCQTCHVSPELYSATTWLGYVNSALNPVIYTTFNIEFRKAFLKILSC
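Cells plated overnight at 1500 cells/well, then exposed to library compounds with dopamine controls for 90 minutes at 37 degrees C. DiscoveRx reagent added for 30–60 minutes at room temperature; luminescence read, quantitative HTS format.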
a7 integrin act – qHTS for Activators of Integrin-Mediated Alleviation for Muscular Dystrophy | Potency, µM (top dose mostly 38.3 µM), most hits filed as activators | AID 624291, 2012 | alpha7betagal myoblasts, beta-gal FDG fluorescence, 48 h | 350,000 compounds, 0.064% hits; note: nearly all actives have a fitted effect of over 60% in size
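alpha7betagal+/- myoblasts (passage 13, 250/well) treated 48 h at 37C with compounds at 1:260 dilution of DMSO stock. Lysed, then beta-galactosidase activity read as FDG fluorescence (ex 480/em 540) after 30 min, with pre-read for autofluorescence.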
DRD3 agonist – qHTS of D3 Dopamine Receptor Agonist: qHTS | D3R DiscoveRx beta-arrestin cells, luminescence, 90 min | AID 652048, 2013 | D(3) dopamine receptor (Homo sapiens), P35462 | 410,000 compounds, 0.58% hits | max activation, %; in the data active = max activation above about 30%
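Agonist-mode cell screen: cells plated at 1500/well and incubated overnight at 37 °C, then exposed to library compounds for 90 min at 37 °C. Detection reagent was added for 30–60 min at room temperature, and luminescence was read.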
ATXN2 expr inh – Primary qHTS for Inhibitors of ATXN expression; HEK-293 ATXN2-luciferase reporter, luminescence, 24 h; Potency, µM (highest dose often 57 µM), actives largely listed as inhibitors; 360,000 compounds, 0.72% hits; note: nearly all actives have a fitted effect of over 55% in size
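qHTS (up to 57 uM final) was run with 24 h compound exposure of reporter cells at 37 °C. Each well was multiplexed: SteadyGlo luminescence measured ATXN2-luciferase expression after a fluorogenic Gly-Phe-AFC viability readout (25 uM final).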
IL-1B inflam inh – qHTS for Inhibitors of Inflammasome Signaling: IL-1-beta AlphaLISA Primary Screen; THP-1 LPS/ATP IL-1B secretion, AlphaLISA, 16 h; stronger effect = lower value; activity change, % at 57.5 µM; 360,000 compounds, 4.7% hits; AID 743279, 2014; in the data active = activity change below about -50%; inconclusive = mostly about -30% to -49%
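THP-1 cells pretreated 1 hr with compounds (up to 57.5 uM final), then stimulated with LPS (250 ng/mL final) plus ATP (1.25 mM final); secreted IL-1B measured by AlphaLISA after 16 hr, decreased signal indicating inhibition.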
Hits are given with their value; - = inactive; ? = inconclusive; . = no result given. Unless noted, calls come from the whole dose curve; as a rule, active = well fitted curve in the direction sought with a large enough effect; inconclusive = small, poorly fitted or top-dose-only effect, or another doubt; inactive = no such curve, though single readings can be large; an effect the other way counts as inactive or inconclusive.

SMILES	ATXN viability	DRD3 antagonist	a7 integrin act	DRD3 agonist	ATXN2 expr inh	IL-1B inflam inh
C[C@@H]1CN([C@H](C)CO)S(=O)(=O)c2ccc(C#CC3CCCC3)cc2O[C@H]1CN(C)C(=O)Cc1ccccc1	22µM	-	-	-	?	-81
CC(C)CCN(C(=O)Nc1ccc(Cl)cc1)C1CCN(C(C)C)CC1	-	-59	-	-	.	-
O=[N+]([O-])c1ccccc1/C=N/N1CCN(Cc2ccccc2)CC1	-	-67	-	-	-	-
CCn1c(Cc2ccccc2)nnc1SCC(=O)Nc1ccc2c(c1)OCCO2	-	-	-	35.4	-	-
CC(C)COc1cccc(C(=O)Nc2ccc(S(=O)(=O)N3CCOCC3)cc2)c1	-	-	-	-	-	-
Fc1ccc(C(c2ccc(F)cc2)N2CCNCC2)cc1	-	.	.	.	-	.
Cc1ccc(-c2nc(CS(=O)CC(=O)N3CCN(c4cccc(Cl)c4)CC3)c(C)o2)cc1 (stereo not given)	.	.	.	-	.	.
O=C(NC(Cc1c[nH]c2ccccc12)C(=O)Nc1ccc(F)c([N+](=O)[O-])c1)c1cccs1 (stereo not given)	?	-	-	-	-	-
O=C(NCc1ccccn1)c1ccc2c(=O)n(CCc3ccccc3)c(=O)[nH]c2c1	-	-	-	-	.	-
O=C(/C=C/c1ccc(S(=O)(=O)N2CCOCC2)cc1)NCCc1ccc(C(F)(F)F)cc1	-	-	-	-	-	-
CCOC(=O)c1c(NC(=O)c2cc3n(n2)C(C(F)(F)F)CC(c2ccccc2)N3)sc(C)c1C (stereo not given)	-	?	-	-	-	-
COc1cc(OC)c(NC(=O)c2cnn(-c3ccccc3)c2-n2cccc2)cc1Cl	-	.	.	-	-	.
Fc1cc(Cl)ccc1Nc1nc(NCc2ccccc2)nc2ccsc12	-	-	.	-	-	-
CC(C)c1ccc(OCC(=O)NC2CC(C)(C)NC(C)(C)C2)c(Br)c1	-	-	-	-	-	-62
O=C(Nc1cc(C(F)(F)F)ccc1-n1cncn1)c1cn2ccccc2n1	-	-	-	-	-	-
O=C(c1cnc(Cl)c(Cl)c1)N1CCN(S(=O)(=O)c2ccc3ccccc3c2)CC1	.	-	-	-	?	-102
O=C(Cc1ccccc1F)NC1CCCc2ccccc21 (stereo not given)	-	-	-	-	-	-
CC(=O)N1c2ccc(S(=O)(=O)NCCc3ccc(S(N)(=O)=O)cc3)cc2CC1C (stereo not given)	-	-	-	-	.	-
CCS(=O)(=O)c1ccc2oc(SCC(=O)NCCc3ccccc3)nc2c1	.	-	-	-	-	-
CCN(CC)P(=O)(Nc1ccc(C)cc1Br)c1ccc(N(C)C)cc1NC(=O)c1ccco1 (stereo not given)	-	-60	-	-	-	-66
O=C(NNC(=O)C(c1ccccc1)c1ccccc1)c1ccccn1	-	-86	-	-	?	-68
CC(C)C(=O)Nc1cccc(COc2ccc(CN(Cc3ccccc3)C(=O)OC(C)(C)C)cc2)c1	-	-	-	36.1	-	-
COc1ccc(Cl)cc1NC(=O)NCC1CCN(C(=O)OC(C)(C)C)CC1	-	-72.5	-	-	-	-55.0
OCCCNc1nc(-c2ccc(Cl)cc2)nc2ccccc12	?	-	-	-	-	-
CSc1ccccc1-c1cnc(NC(C)=O)cn1	-	?	.	-	-	-
SMILES	ATXN viability	DRD3 antagonist	a7 integrin act	DRD3 agonist	ATXN2 expr inh	IL-1B inflam inh
C=CCOC(=O)C1=C(C)NC(SCC(N)=O)=C(C#N)C1c1ccc(C)cc1 (stereo not given)	-	-	-	-	-	-
O=Cc1cc(Cl)ccc1OCCN1CCC(Cc2ccccc2)CC1	-	?	-	-	-	-92.9
Cc1cc(C(=O)N/N=C/c2cc(Cl)cc([N+](=O)[O-])c2O)c2ccccc2n1	-	-66	-	-	?	-
CCCCCn1c(=O)[nH]c2cc(C(=O)N3CCN(c4cccc(C(F)(F)F)c4)CC3)ccc2c1=O	-	.	.	-	-	.
COc1ccccc1CNc1nc(NCc2ccccc2F)c2sccc2n1	?	-	.	-	?	-82.8
COCCNc1nc(-c2cc(-c3ccccc3)on2)cc(C(C)C)n1	-	-	-	-	-	-
Cn1c(=NC(=O)c2ccc(S(=O)(=O)N3CCCc4ccccc43)cc2)sc2cc(F)ccc21	.	.	.	-	.	.
COc1ccccc1C1C2=C(CC(C)(C)CC2=O)Nc2nnnn21 (stereo not given)	-	-	-	-	-	-
O=C(Nc1cc2c(cc1C(=O)c1cccc(Br)c1)OCCO2)c1ccccc1F	-	.	.	-	-	.
O=c1c2ccccc2nc(/C=C/c2cccc([N+](=O)[O-])c2)n1CCO	-	-	-	-	-	?
CCC(CC)C(=O)Nc1c(C(=O)N2CCN(c3ccccc3F)CC2)oc2ccccc12	.	.	.	-	.	.
C=CC[C@@H](CC(=O)N[C@H](CO)Cc1ccccc1)C(=O)N[C@H](COC(=O)[C@@H](CC=C)CC(=O)OC(C)(C)C)Cc1ccccc1	-	-	-	-	-	-52
N#Cc1ccc(/C=C\c2nccc3c2[nH]c2ccccc23)cc1	.	-	-	-	?	-84
O=C(CCn1cnc2ccccc2c1=O)Nc1cccc(Cl)c1Cl	0.16µM	-	-	-	.	?
O=C(O)c1ccc(NC(=O)c2ccc(Cl)c(S(=O)(=O)N3CCCCCC3)c2)cc1	-	.	.	-	-	.
Cc1csc(NC(=O)C2CCCO2)n1 (stereo not given)	-	-	-	-	-	-
Cc1cccc(NC(=O)CN2C(=O)CSc3ccc(S(=O)(=O)N4CCCC4)cc32)c1C	.	.	.	-	.	.
Cc1cc(C)c2cc(CN(CCO)C(=O)Nc3ccc(F)cc3)c(=O)[nH]c2c1	-	-	-	-	-	.
CCC/C(=N\NC(=O)c1csc(C)c1C)c1cccs1	-	-51	-	-	-	-
COc1ccc(Cl)cc1-c1cc(C(=O)Nc2ccc(F)cc2)[nH]n1	-	-69	.	-	-	-
Cc1cc(C(C)(C)C)oc1C(=O)N(CC(=O)NC1CCCC1)c1c(C)cccc1C	?	-	-	-	?	-
CCc1ccc([C@H]2[C@@H]3C(=O)C[C@@H]4C(=O)NC(=O)[C@@H]4[C@@H]3CN2S(=O)(=O)c2ccc(C)cc2)cc1	-	-	.	-	-	-
Clc1ccc(-c2nc(NCCN3CCOCC3)c3ccccc3n2)cc1	-	-	-	-	-	-61
O=C(Nc1ccc(Cl)cn1)c1ccc2nccnc2c1	-	-	-	-	-	-
Cc1cccc(Nc2nc(N)nc(CN3CCN(c4ccccc4F)CC3)n2)c1	-	-53	-	-	-	-
CN1CCc2c(sc3c2C(=O)NC(c2ccccc2)N3)C1 (stereo not given)	.	-	-	-	-	-
CC(C)C1C(C#N)=C(N)Oc2n[nH]c(-c3cccs3)c21 (stereo not given)	-	-	-	-	-	-
